# Measured values: the supplement of paper PMC6555819
# Key:
# Assay in all cases: PBM binding z-score (relative to random genomic background probes); higher = stronger binding; sequences stand for … in GC…GCGATTGACAGCGTAGAATGAAGG
# [1] = test system: FXR:RXRa (NR concentration 270 nM, RXRa partner concentration 90 nM)
# Method in brief: (§1)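 Binding z-scores take random background probes as their reference. They come from custom Agilent 4×180K protein-binding microarrays incubated 1 h with ligand-free nuclear receptor dimers, with antibodies against each partner (one per run) detecting binding. Scanned fluorescence was regression-normalized.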
# [2] = test system: LXRa:RXRa (NR concentration 270 nM, RXRa partner concentration 90 nM)
# Method in brief: as §1
# [3] = test system: LXRa homodimer (NR concentration 270 nM)
# Method in brief: as §1
# [4] = test system: LXRb:RXRa (NR concentration 270 nM, RXRa partner concentration 90 nM)
# Method in brief: as §1
# [5] = test system: LXRb homodimer (NR concentration 270 nM)
# Method in brief: as §1
# [6] = test system: PPARa:RXRa (NR concentration 270 nM, RXRa partner concentration 90 nM)
# Method in brief: as §1
# [7] = test system: PPARg:RXRa (NR concentration 180 nM, RXRa partner concentration 90 nM)
# Method in brief: as §1
# [8] = test system: PPARg:RXRa 270nM:90nM, anti-RXR (NR concentration 270 nM, RXRa partner concentration 90 nM)
# Method in brief: as §1
# [9] = test system: PPARg:RXRa 30nM:10nM, anti-RXR (NR concentration 30 nM, RXRa partner concentration 10 nM)
# Method in brief: as §1
# [10] = test system: PPARg:RXRa 90nM:30nM, anti-RXR (NR concentration 90 nM, RXRa partner concentration 30 nM)
# Method in brief: as §1
Sequence,PBM binding z-score [1],PBM binding z-score [2],PBM binding z-score [3],PBM binding z-score [4],PBM binding z-score [5],PBM binding z-score [6],PBM binding z-score [7],PBM binding z-score [8],PBM binding z-score [9],PBM binding z-score [10]
AGACTGAGGTTAAGATCAGGGAAACAGAATACAT,2.11,1.75,-0.133,1.6,-0.417,2.92,1.21,1.18,0.748,0.879
GATACTGGGTCAGCTAGAGGCCAGAGTATGGAAA,0.906,0.796,-0.487,0.388,-0.812,2.91,3.87,3.8,0.981,2.65
TAGCCTAGGTCATCCGGGCCAGTATAGTGTCGGC,4.52,3.54,0.755,2,0.281,3.48,1.95,2.35,0.0412,1.5
TCAGACAGGTGAAGGTACCTCAGGTACGCAGTCG,0.559,0.611,-0.182,0.0572,-0.29,1.13,0.642,1.8,3.41,2.54
CTACCAAGGTGAACAAGGTCGTCGATTACTATTC,1.41,1.49,0.0578,1.95,-0.568,2.77,1.41,1.59,0.0715,0.943
CCTACTGGGCCAAGGTTATTGATCAGTCAAAGCA,0.116,0.594,-0.113,0.269,-0.596,1.78,2.64,3.06,0.701,2.48
CATACTGGGCCAAAAAGGTCATTGATGCCGATAA,3.78,4.56,3.26,4.16,0.973,4.63,2.82,3.82,1.24,3.11
TGAATGAGGTTATAAGATCAGGCAACGTTGCAAA,1.34,1.51,-0.418,1.22,-0.11,2.69,1.48,2.02,1.21,1.73
CGTCCAAGCTCAAAGGTCAGTGAAGAGATGACGG,3,2.95,0.546,2.8,0.14,3.99,3.03,4.16,2.1,3.97
TTACCAAGGCGAGCTGAGGTCGTTGATCCAACTC,0.487,0.298,-0.362,0.482,-0.87,0.95,-0.35,0.0213,-0.31,0.219
TCTATTAGTTGACTAGGGCAACCGAAACAGCGGA,0.843,0.805,-0.0763,0.429,0.447,1.45,0.971,2.37,3.68,3.07
TCTTGTAGATCAAAGGATAAGAAAGCCGAAGCCT,0.762,0.274,-0.116,-0.287,-0.528,0.671,1.13,3.36,3.43,3.38
ACTTACGGGTCAACGAGGTTACAGCACGCGTATA,7.13,5.03,0.828,4.72,0.537,6,5.8,5.86,2.49,4.5
TCTTGTAGATCAACAGGAGATTAAGAAAGATCGA,-0.494,-0.198,-0.713,-0.321,-0.695,0.133,0.237,0.964,2.14,1.68
CGAACTAGGTCAACCAGGACAGTGAATACATTGA,4.29,2.78,0.571,2.31,0.00788,4.98,8.21,6.58,4.17,5.96
CTCGAAAGGTCGTGCTCAGGTAAGTATACCAAAC,5.43,4.11,0.35,3.55,0.134,5.08,2.41,4.23,1.01,2.94
GCTGCTAGGTCAGGTTGATCAGCTAACGGGTACG,1.01,0.585,-0.478,0.353,-0.451,1.47,0.663,0.926,-0.231,0.36
AGAATGCGGTTATTAAGATCAGGGAATTGCGGTC,-0.258,-0.138,-0.259,-0.43,-0.728,-0.484,0.0333,-0.202,-0.149,-0.182
GCTGCTAGGTCAACTGATGGTCAGCAAAAGCTCG,4.32,3.25,0.157,2.12,0.113,3.81,2.95,3.41,0.384,2.37
CAAACTAGGTCACGAAAGGTCAAGGTCGAATGAC,7.28,7.82,6.86,6.75,1.7,6.43,10.6,8.38,7.12,8.5
CAAACTAGGTCAAGATGTCAAAGTCCGCTTCCCG,3.9,3.18,0.475,2.4,0.306,4.98,8.33,7.27,4.86,7.04
GATACAGGGTCAAGGCCACAGTACGCGTATTGAT,6.86,4.11,0.0617,3.76,-0.0921,5.98,6.37,5.82,2.54,4.69

Sequence,PBM binding z-score [1],PBM binding z-score [2],PBM binding z-score [3],PBM binding z-score [4],PBM binding z-score [5],PBM binding z-score [6],PBM binding z-score [7],PBM binding z-score [8],PBM binding z-score [9],PBM binding z-score [10]
GGATCGAGGGCAAGTTGATAGCAGAGTTTGATGG,0.982,0.317,-0.184,0.122,0.0808,1.42,0.962,0.758,0.0505,0.387
CGAACTAGGTCAAGGACAGGGAATCTCCGCACGC,3.17,2.12,0.324,1.32,-0.364,4.52,7.01,6.26,3.78,5.95
CCTTACGTGTCACTCCAGGTTATAGCATCGGAGT,1.96,5.55,2.04,1.89,1.05,0.862,0.466,0.288,-0.302,-0.0102
TCTAGCAGGCCACAGGGTCACTCAAGAGGTACGG,1.75,1.69,-0.338,1.82,-1.09,3.23,2.19,3.02,2.18,2.65
CTCGTAAGGTCGTGCTCAGGTGAGTATACCAAAC,3.16,2.44,-0.206,1.97,0.357,3.48,0.721,1.85,0.398,1.07
TTACCAAGGTGAAGGTCGTTGATCCCTCTGTAGA,2.37,2.03,-0.222,1.45,-0.739,2.55,3.15,3.94,2.09,3.67
CCTAGCAGGCCAATCTGGGTTACTCAAGGCTTGA,0.0367,-0.0703,-0.681,-0.364,-1.09,1.18,0.194,0.0942,-1.01,-0.507
ACTATTAGTTGAGACGAAGGCAACCGATAGGTTG,-0.426,-0.372,-0.315,-0.554,0.221,-0.644,0.452,-0.4,-0.441,-0.372
TCTTGTAGGTCAAGCAGGTTAAGAAAGCCTGAGT,5.29,4.34,1.19,3.44,0.725,5.22,7.42,6.59,4.79,6.42
CCTCGGAGGACAGTAGGTCAGAGCTGTCCGCTTT,0.394,0.75,-0.0267,-0.0579,-0.769,1.64,0.253,1.47,-0.726,0.521
AGAATGAGGTTACCAAACATCAGGGAAACGCTTG,2.02,2,-0.389,1.31,-0.323,3.21,2.42,2.19,1.04,1.8
TCATATAGGTAAAAGGTGAAATTCGGTGTGGTAA,2.42,1.99,0.471,2.11,0.332,5.49,8.93,8.13,8.19,8.89
CCTGCTAGGTCAAGGTCAGCTAATCTACAGTATG,4.87,3.95,1.09,3.19,0.294,4.45,3.7,4.63,1.39,3.47
GCTGCTAGGCCAGGTTGGTCAGCTAACGGGTACG,-1,-1.03,-0.776,-1.31,-1.37,-1.27,-0.607,-1.01,-1.22,-1.17
CCTATTAGTTTACCATAAGGGCAACCGAAGCTCG,0.454,0.693,0.603,0.679,0.527,0.641,0.273,0.684,0.33,0.455
TCATATAGGTGAATGCTAGGTGAAAGTCCGATCT,1.13,0.917,-0.0779,0.789,-0.221,2.55,2.75,3.13,3.54,3.07
CCTAGTTGGTCCGGAGGTCACACACCGGATATGA,3.5,3.34,2.47,3.37,0.577,3.61,2.4,3.54,1.51,3.05
TAGCCTAGGTCAGATCGGGCCAGAATACGCTATA,1.65,1.06,-0.312,0.942,-0.714,1.79,0.869,0.835,-0.187,0.398
GATAGAGGGTCAGCTAGAGGCCAGAGTATGGAAA,3.79,2.41,-0.113,2.02,-0.604,3.92,2.36,2.57,0.476,1.54
TCTTGTAGATCAACAGGAGGTAAAGAAAGATCGA,-0.194,-0.0725,-0.569,-0.104,-0.41,0.461,0.106,1.19,2.4,1.96
CCTACTGGACCATTCAGAGGTCATTGATCATATG,3.05,4.64,6.93,3.96,1.41,3.7,0.988,2.16,0.466,1.38
TCTATTAGTTGATAAGGGCAACCGAAACAGCGGA,0.612,0.486,0.203,0.463,0.396,0.736,0.322,1.86,3.81,2.97
